Drawing on PubChem BioAssay AID435030 (The Scripps Research Institute Molecular Screening Center, 2010), this text covers inhibition for 10 compounds.

Among all 330,000 compounds or so, about 940 (0.28%) were called active. No stated cut-off is given here; in the data, active means inhibition above about 12%; inactive means the rest. For the sample, actives were picked, then their nearest neighbours and some compounds at random.

A short description of this assay: reduced growth of AddAB-expressing E. coli cells – absorbance, AddAB inhibitor project, primary screen (AID 435030).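 Further: 0% = vehicle wells of infected cells.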 Conditions: E. coli expressing H. pylori AddAB, at 11.9 µM, stronger effect = higher value.
As to `Cc1ccc(-c2nn(CCC#N)cc2C(=O)O)cc1C`, the inhibition is 2.06% (inactive). Turning to `O=[N+]([O-])c1cnc2ccc3ccccc3c2c1`, the inhibition was 50.7% (active).

Regarding `Cc1ccc(-n2c(-c3ccc([N+](=O)[O-])cc3)nc3ccccc3c2=O)cc1`, the inhibition was 0.16% (inactive).

For the compound `C[C@]12CC[C@H](O)CC1=C([N+](=O)[O-])CC1C2CC[C@@]2(C)C1CC[C@@H]2O` (stereo not given in full), the inhibition was 1.39% (inactive). Consider `COc1ccc(S(=O)(=O)NCc2ccc(C(=O)N3CCC4(CC3)OCCO4)cc2)cc1`, for which the inhibition is 2.3% (inactive). Consider `CCc1nc2ccccc2c(=O)n1-c1cccc(OC)c1`, for which the inhibition is 1.96% (inactive). With `C/C(=N/O)c1ccc2ccc3ccccc3c2c1`, the inhibition is 1.43% (inactive). The same measure for `CN(C)S(=O)(=O)c1cc(C(=O)N2CCC(C(=O)O)(c3ccccc3)CC2)ccc1Cl`: 23.8% (active); for `CCc1ccc(OCC(=O)N2CCN(CC(=O)Nc3ccccc3Cl)CC2)cc1`: -0.08% (inactive). Turning to `c1ccc2sc(N3CCNCC3)nc2c1`, the inhibition is -0.09% (inactive).

One may read the inhibition as the change of the read-out against control, counted positive when it falls.
